This is part of a sample that, as a whole, favours compounds with a hit. Of some 83,000 tested, about 20% had one in any assay.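 Step 1: grow cells in 96-well plates. Step 2: add test compound at a single concentration. Step 3: incubate 48 h. Step 4: record percent growth.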 A number with no mark means an inactive call. The source made the active and inactive calls. How the source made its calls: active means growth percent below 10; inactive means the rest.

The experiment relates to HL-60(TB) leukemia. Put plainly: NCI-60 one-dose screen, 48 h (100 = growth as untreated, 0 = no growth, -100 = all killed). The conditions noted are these: 10 µM unless noted.
For the compound `Cn1c2c(c3ccccc31)CCN1C[C@@H]3CCCC[C@H]3C[C@@H]21`, the growth was 2.52% (active). Consider `CCn1c(Cc2ccccc2Nc2c(Cl)cccc2Cl)nnc1SCC(=O)NN1C(=O)/C(=C/c2cccc(OC)c2OC)SC1=S`, for which the growth was 97.5%. Then `CC(C)(C)c1cc(C(C)(C)C)cc(S(=O)(=O)Nc2cc3ccccc3cc2C(=O)NCCN)c1`, with -19.8% (active).

As for `O=C(N/N=C\c1cccc([N+](=O)[O-])c1)N/N=C/c1cccc([N+](=O)[O-])c1`, the growth was 107%.

Turning to `O=C(Nc1cccnc1Nc1ccc(Cl)cc1)c1cn(Cc2cccc(Oc3ccccc3)c2)nn1`, the growth is 12.9%. As to `O=S(=O)(NCCNc1cc(-c2cn(-c3ccccc3)nc2-c2cccc(O)c2)ccn1)c1ccc(F)cc1`, the growth is 6.88% (active). As for `O=C([C@H]1C[C@H]1c1ccc(S(F)(F)(F)(F)F)cc1)N1CCN(c2cc(Cl)ccc2C(F)(F)F)CC1`, the growth was 83.5%.

For the compound `O=C1c2cc3c(cc2-c2c1c1cc(F)c(F)cc1c(=O)n2C[C@H](O)CO)OCO3`, the growth is -16.4% (active). Then `C=C1C(=O)O[C@H]2[C@H]1CC/C(COC(=O)/C=C\C(=O)NCc1ccc(Cn3c(=O)sn(CCCCl)c3=O)cc1)=C\CC[C@@]1(C)O[C@@H]21`, with 10.8%. Turning to `CC1=NNC(=O)C1C` (stereo not given), the growth was 124%. In the case of `CCOC(=O)c1sc2nc(-c3cc(OC)c(OC)c(OC)c3)nc(N3CCOCC3)c2c1C` it was 24.7%; in that of `O=C(NC1CCOCC1)c1ccc2c(c1)CN(c1ncc(Cc3cccc(-n4cccn4)c3)s1)CC2`, 68.7%; in that of `Cc1c(Cl)cc(Cl)c(N)c1Cl`, 102%.

With `O=C(Nc1ccc(-n2ccc3c(NC(=O)c4ccccc4)nccc32)cc1)Nc1ccc(Cl)c(Cl)c1`, the growth is -16.4% (active). Consider `COc1cc2oc(-c3ccc(O)cc3)cc(=O)c2c(O)c1-c1c(OC)cc(O)c2c(=O)cc(-c3ccc(O)cc3)oc12`, for which the growth is 0.122% (active).

Consider `C=CCn1c(SCC(=O)Nc2ccc(C(=O)/C=C/c3ccc(Cl)cc3)cc2)nnc1-c1ccc(Cl)c(Cl)c1`, for which the growth is 56.8%.

With `CC(C)(C)OC(=O)CN1CCc2c(sc3ncnc(N/N=C/c4cccc5ccccc45)c23)C1`, the growth was -9.67% (active). Then `COc1cc(NC(=O)c2cncnc2Nc2ccc3c(ccn3Cc3cccc(F)c3)c2)cc(OC)c1`, with 21%; and `C[C@]12CC[C@H](O)CC1=CC[C@@H]1[C@@H]2CC[C@]2(C)C(c3cccnc3)=CC[C@@H]12`, with -25% (active).

Turning to `O=C(NC(Cc1nnc2n(Cc3ccccc3)c(=O)c3c4c(sc3n12)CCCC4)c1ccccc1)c1ccccc1` (stereo not given), the growth was -70.3% (active). Regarding `COc1cc(-c2nn(-c3cccc(NC(=O)Nc4cccc(C(F)(F)F)c4)c3)cc2-c2ccncc2)ccc1Cl`, the growth was -18.7% (active). For `N#Cc1c2c(nc3n[nH]c(N)c13)CCCC2`, the growth was 87.3%. In the case of `CC(C)(C)[Si](C)(C)OC1[C@@H](CNC(N)=O)O[C@@H](n2cnc3c(NC(=O)Nc4ccccc4)ncnc32)[C@H]1O[Si](C)(C)C(C)(C)C` (stereo not given in full), the growth is 52%. For the compound `N=C(N)c1ccc(-c2ccc(-c3cccs3)s2)cc1`, the growth was -46.6% (active).

On to `CCOC(=O)C(Cc1ccc(OC)cc1)C(=O)OCC`, for which the growth is 3.77% (active). Then `COCCOCCOCc1n(Cc2ccc3ccccc3n2)c2ccccc2[n+]1Cc1ccc2ccccc2c1`, with -68% (active); and `COc1ccc2nc3cc(Cl)ccc3c(N3CCN(c4nccc(Nc5ccc(Cl)cc5)n4)CC3)c2c1`, with 48%; and `C/C(=N\NC(=O)Cn1c(-c2ccc(S(C)(=O)=O)cc2)nc2ccccc21)c1ccc(Cl)cc1`, with 74.8%.

`OCc1cnccc1NCCCOc1ccccc1`: the growth was 89.4%. `C=C1C(=O)O[C@H]2[C@H]1CC/C(COC(=O)/C=C\C(=O)NCc1ccc(Cn3c(=O)sn(-c4ccc(C#N)cc4)c3=O)cc1)=C\CC[C@@]1(C)O[C@@H]21`: the growth was -40.3% (active). With `c1ccc(-c2nnc(-c3ccccn3)s2)nc1`, the growth is 95.8%. Then `CC(=O)OC1CCC2(C)C(CCC3C4CC=C(C(C)=O)C4(C)OC(=O)CC32)C1` (stereo not given), with -39.8% (active); and `O=C1/C(=C/c2ccc(Br)cc2)COc2ccc(O)c(O)c21`, with -23.2% (active); and `CC(=O)O[C@]1(C)CC[C@H]2[C@H](CNCCc3ccc(Cl)cc3)C(=O)O[C@@H]2C2=C(C)C(=O)C[C@H]21`, with 89.2%. In the case of `Cc1cc(C)cc(OCC(=O)O)c1`, the growth was 86%. In the case of `NC1=C(/C(N)=N/O)C(c2ccccc2)c2ccc3ccccc3c2O1` (stereo not given) it was -19% (active); in that of `O=C(NCCCNS(=O)(=O)c1ccc(Cl)cc1)Nc1ccc(-n2cc(-c3ccncc3)c(-c3ccc(Cl)c(O)c3)n2)cc1`, 16.3%; in that of `COc1cccc2c1C(=O)c1c(O)c3c(c(O)c1C2=O)C[C@@](O)(C(C)=O)C[C@@H]3OC1CC(N)C(O)C(C)O1` (stereo not given in full), -63.3% (active).

With `ONc1nc(NO)c2[nH]cnc2n1`, the growth was 15.1%. In the case of `COc1cc2c(cc1-c1c(C)noc1C)ncc1nc(C3CCC(F)(F)CC3)n(C3CCC(OC(F)F)CC3)c12` (stereo not given) it was 7.4% (active).
